TDP1 cell CPT: DT40-hTDP1 cell growth loss with CPT | actives 12% (n = 420,000) | chicken DT40 Tdp1-/-;hTDP1 cells + 20 nM CPT, ATP luminescence, 48 h | Potency, µM (top dose mostly 46.2 µM), most hits filed as inhibitors; note: nearly all actives have a fitted effect of over 55% in size
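Cell growth measured by CellTiter-Glo luminescence after a minimum 48 h, 37 C compound exposure with 20 nM CPT in Tdp1-knockout DT40 cells stably expressing hTDP1, seeded 400/well; qHTS titration format.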
VP16 counter: Gal4-VP16 reporter inhibition counter-screen; Drosophila S2 Gal4-VP16 UAS-luciferase, luminescence, 20 h; Potency, µM (doses to about 53.6 µM), usual class: inhibitors; actives 3.5% (n = 310,000); AID 2546;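 note: Gal4-VP16 expression switched on by copper sulfate through the metallothionein promoter; nearly all actives have a fitted effect of over 50% in size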
RORg inh: blocks mouse ROR gamma transcriptional activity; Potency, µM (series often up to 53.6 µM), usual class: inhibitors; actives 5.4% (n = 310,000); Drosophila S2 Gal4-RORgamma UAS-luciferase reporter, 20 h; AID 2551; note: nearly all actives have a fitted effect of over 60% in size
Target sequence (P51450 whole entry, looked up, the tested form may be a part): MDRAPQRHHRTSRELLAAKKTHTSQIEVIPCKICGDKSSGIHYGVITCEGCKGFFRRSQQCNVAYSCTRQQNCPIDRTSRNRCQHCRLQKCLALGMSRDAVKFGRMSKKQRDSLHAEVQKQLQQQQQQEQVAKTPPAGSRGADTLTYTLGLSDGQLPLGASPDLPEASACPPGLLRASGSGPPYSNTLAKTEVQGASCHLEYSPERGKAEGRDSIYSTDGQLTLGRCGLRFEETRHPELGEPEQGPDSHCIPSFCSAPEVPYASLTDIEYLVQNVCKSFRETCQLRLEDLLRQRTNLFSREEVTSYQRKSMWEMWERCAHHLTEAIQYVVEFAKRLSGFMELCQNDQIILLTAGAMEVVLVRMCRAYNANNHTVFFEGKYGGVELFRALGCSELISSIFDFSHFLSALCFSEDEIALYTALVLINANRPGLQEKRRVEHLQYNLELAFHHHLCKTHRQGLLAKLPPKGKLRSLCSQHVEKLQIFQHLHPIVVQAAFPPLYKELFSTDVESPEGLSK
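A Gal4/UAS one-hybrid system in insect cells: metallothionein-promoter Gal4–ROR gamma fusion plus Photinus luciferase reporter. Copper sulfate 700 uM final, 20 hr ambient incubation, luminescent detection after 10 min with reagent.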
TDP1 cell noCPT: qHTS for Inhibitors of human tyrosyl-DNA phosphodiesterase 1 (TDP1): qHTS in cells in absence of CPT; AID 686978, 2013; DT40 Tdp1-/- hTDP1 cells, no CPT, ATP luminescence, 48 h; actives 15% (n = 420,000); Potency, µM (top dose mostly 46.2 µM), most hits filed as inhibitors; note: nearly all actives have a fitted effect of over 55% in size
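Luminescent ATP content (CellTiter-Glo) served as the growth readout. Knockout chicken DT40 cells expressing human TDP1 were exposed to compounds without camptothecin for a minimum 48 hr at 37 °C.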
TDP1 block: TDP1 (human) enzyme inhibition | recombinant TDP1, AlphaScreen DNA substrate cleavage | AID 485290 | actives 0.28% (n = 350,000) | Potency, µM (series often up to 130 µM), usual class: inhibitors | Q9NUW8; note: nearly all actives have a fitted effect of over 40% in size
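E. coli-derived human Tdp1, 1 nM final. Cpd preinc 15 min RT; substrate 15 nM final, 5 min RT; AS bead mix 10 ug/ml final, 10 min RT. Signal loss = tyrosine-FITC cleavage. No-enzyme wells = max signal.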
Numbers stand for hits; – = inactive; ? = inconclusive; · = not tested or not shown; [ ] = dose if it differs, or a comment. Compounds with a hit are over-represented: about 19% of the library has one in this group of screens. Calls come from the whole dose curve; as a rule, active = well fitted curve in the direction sought with a large enough effect; inconclusive = small, poorly fitted or top-dose-only effect, or another doubt; inactive = no such curve, though single readings can be large; an effect the other way counts as inactive or inconclusive.

SMILES	TDP1 cell CPT	VP16 counter	RORg inh	TDP1 cell noCPT	TDP1 block
COc1ccc(/C=C2\SC(=S)N(CCCCCC(=O)Nc3cc(C)on3)C2=O)cc1OC	–	–	–	–	–
COc1cc(NS(=O)(=O)c2c(C)nc3sc(C)c(C)n3c2=O)cc(OC)c1	?	·	·	?	–
N#C/C(=C\c1c[nH]c2ccccc12)C(=O)NC1CCCC1	16.4µM	–	?	16.4µM	–
Cc1ccc(/C=C(/NC(=O)c2ccccc2)C(=O)NCCc2c[nH]c3ccccc23)o1	?	–	–	?	–
CCN(CC)CCOC(c1ccccc1)c1ccc(C)cc1 (configuration not stated)	?	–	–	?	–
CN(C)C1=NC[C@H](Cc2ccccc2)N1CCC1CCCC1	21µM	·	·	?	·
O=C(Nc1ccc(Cl)c(C(F)(F)F)c1)N1CCCC(O)C1 (configuration not stated)	–	–	?	–	–
CC(=O)Nc1cccc2c1C(=O)NC2=O	–	–	–	–	–
Cc1ccc(-c2cc(C(=O)N/N=C/c3ccccc3O)n[nH]2)o1	5.2µM	?	?	5.2µM	–
CCCSc1nnc(CSc2nc(C)cc(C)n2)n1C	–	–	–	–	–
O=S(=O)(c1ccc(F)cc1)N1CCCN(Cc2c(F)cccc2F)CC1	–	–	–	–	·
COc1ccc(S(=O)(=O)NCc2cccnc2)cc1Br	4.61µM	11.2µM	?	5.8µM	–
Cc1ccccc1NS(=O)(=O)c1ccc(C(=O)NCC(c2ccco2)N2CCCCC2)cc1 (configuration not stated)	?	·	·	23µM	·
CCOc1ccc2oc(C(=O)N3CCN(Cc4ccccc4)CC3)c(C)c2c1	?	–	?	?	–
Cc1nc(-c2ccccc2)sc1CCNC(=O)C(=O)Nc1ccc2c(c1)OCCO2	·	·	·	·	–
Cc1ccc(Cn2nnc3sc4c(c3c2=O)CCC(C)C4)cc1 (configuration not stated)	–	·	·	?	–
Cc1ccc(OCC(=O)Nc2ccc(O)c(-c3nc4cc(C)c(C)cc4o3)c2)cc1	?	·	·	1.58µM	·
COc1ccc(-c2onc(C)c2C)cc1S(=O)(=O)N(C)Cc1ccccc1	20.6µM	·	·	23.1µM	–
CSc1ccccc1NS(=O)(=O)c1cccc2nonc12	–	–	11µM	–	–
COc1ccc(C(=O)NCC(=O)c2ccccc2)cc1	–	–	10µM	–	·
COc1ccc(/C=C/c2c([N+](=O)[O-])c(=O)n(C)c(=O)n2C)cc1OC	–	–	–	–	–
Cc1cc(C)n(C(=O)c2ccc(Cn3nc(C)c(Br)c3C)o2)n1	–	–	–	–	–
Cc1cc([N+](=O)[O-])ccc1-c1ccc(/C=N/NC(=O)c2ccc(Br)o2)o1	?	7.9µM	7.1µM	?	–
COCCNC(=O)C(c1ccc(C)o1)N(C(=O)c1snc(C(N)=O)c1N)c1cccc(C)c1 (configuration not stated)	?	–	–	–	–
CCN(CC)c1ccc(-c2n[nH]c(=S)n2-c2ccccc2C)cc1	21µM	–	?	18µM	–
SMILES	TDP1 cell CPT	VP16 counter	RORg inh	TDP1 cell noCPT	TDP1 block
CCN(c1ccccc1)S(=O)(=O)c1ccc(NN)nc1	?	·	·	?	–
CCCCCCCCNS(=O)(=O)CCNCc1ccccc1OC	?	·	·	20.6µM	·
Cc1cccc(/C=C2/Sc3ccc(C(=O)NCCN4CCCC4)cc3NC2=O)c1	?	–	?	23µM	–
CCC1CN(C(=O)NCc2ccccc2)c2cc(Cl)ccc2O1 (configuration not stated)	?	–	–	?	–
CC(C)(C)NC(=S)Nc1ccc(Br)cc1	?	–	2µM	?	–
c1ccc2c(c1)Nc1nccnc1S2	?	–	–	–	–
Cc1cc(=O)oc2cc(OCC(O)Cn3ccnc3)ccc12 (configuration not stated)	–	–	–	?	·
COCC1CCCCN1C(=O)c1cc(COc2ccc3ncccc3c2)on1 (configuration not stated)	1.2µM	7.1µM	–	0.92µM	–
